# Sampled rows, rich in hits. Any-hit rate of the full collection: about 9.5%.
# RE007 growth inh – less growth of the S. pombe RE007 Vpr strain. Potency, µM (highest dose often 92.2 µM), usual class: inhibitors. S. pombe RE007 Vpr strain, BacTiter-Glo ATP luminescence, 24 h. AID 651644. 360,000 tested, 0.21% active; active = well fitted falling curve with a large enough effect; inconclusive = small, poorly fitted or top-dose-only effect; inactive = no such curve, though single readings can be large or run the other way; note: nearly all actives have a fitted effect of over 50% in size
#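 Fission yeast RE007 carrying one integrated HIV-1 vpr copy, seeded at OD 0.01 in PMG+AL medium with 23 nL pinned compound. Grown 24 h at 30 degrees; viability read by BacTiter-Glo luminescence after 5 min.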
# Pf growth 48h – P. falciparum growth inhibition at 48 hours (one generation); P. falciparum luciferase growth in erythrocytes, 48 h; Potency, µM (highest dose often 28.7 µM), hits mostly inhibitors; 310,000 tested, 5.9% active; AID 504832; active = well fitted inhibition curve with a large enough effect; inconclusive = small, poorly fitted or top-dose-only effect, or another doubt; inactive = no such curve, though single readings can be large or run the other way
#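 Firefly luciferase activity from engineered P. falciparum reports growth; inhibitors lower the luminescent signal. Cultures contained 2% hematocrit erythrocytes at 0.1% final parasitemia.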
# Pf growth 96h – inhibits malaria parasite growth, 96 h | P. falciparum luciferase reporter growth, 96 h | Potency, µM (top dose mostly 28.7 µM), most hits filed as inhibitors | 320,000 tested, 6.9% active | AID 504834; active = well fitted inhibition curve with a large enough effect; inconclusive = small, poorly fitted or top-dose-only effect, or another doubt; inactive = no such curve, though single readings can be large or run the other way
#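 Two parasite generations (96 h, 37 C, 5% CO2) of compound exposure in infected erythrocytes (0.05% parasitemia, 2% hematocrit). Luciferase-reporter P. falciparum; decreased luminescence indicates inhibited growth, aimed at apicoplast-acting delayed death.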
# NS1 function inh – influenza NS1 inhibition; Potency, µM (top dose mostly 46.1 µM); 270,000 tested, 0.4% active; note: actives are rising curves; nearly all actives have a fitted effect of over 50% in size
#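 OD600 was taken as the measure of yeast growth restored by compound in an NS1-expressing S. cerevisiae strain. Cells had been washed out of glucose medium and diluted 1:100 into galactose -URA medium, pH 6.0.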
# SARS PLP yeast – inhibitors of SARS-CoV papain-like protease in yeast. S. cerevisiae expressing SARS-CoV PLpro, growth rescue. Potency, µM (titrated, usually from 32.9 µM), actives largely listed as activators. 330,000 tested, 0.19% active. AID 485353; note: nearly all actives have a fitted effect of over 55% in size
# A number is an active result; i = inactive; ? = inconclusive; nt = no result shown; [ ] = remark or other dose. Unless noted, calls come from the whole dose curve.
SMILES,RE007 growth inh,Pf growth 48h,Pf growth 96h,NS1 function inh,SARS PLP yeast
Cc1cc(N2CCOCC2)n2nc(C)c(-c3ccccc3Cl)c2n1,i,?,5.2µM,i,i
O=C(COC(=O)C1CC2C=CC1C2)NCc1ccco1 (configuration not stated),i,i,i,i,i
CN(C)S(=O)(=O)c1ccc2nc(NC(=O)c3cccnc3)sc2c1,i,i,?,i,nt
O=C(NCc1cccs1)c1ccc2sc([C@@H]3O[C@H](CO)[C@H](O)[C@H](O)[C@H]3O)nc2c1,i,nt,nt,nt,nt
COc1ccc(/C=N/NC(=O)c2cc3c(OC)ccc(OC)c3[nH]2)cc1O,i,3.7µM,?,i,i
COc1ccc2c3c([nH]c2c1)C1CC2C(CC(O)C(OC)C2CO)CN1CC3 (configuration not stated),i,i,i,i,i
CC1CCC(C(C)C)C(OCC(O)CNC(C)c2ccccc2)C1 (configuration not stated),i,?,?,i,i
CN(CC(=O)Nc1cccc(F)c1)C(=O)CCc1nc2cc(S(=O)(=O)N3CCOCC3)ccc2n1C,i,?,?,nt,i
Cc1nnc(SCC(=O)NC(C)(C)C)n1NCc1ccc(Cl)cc1,i,i,i,i,i
O=C(c1ccc([N+](=O)[O-])cc1)N(Cc1ccc(Br)cc1)N1C(=O)CCCC1=O,i,nt,i,i,i
COc1cc(NC(=O)c2cccs2)c(OC)cc1NC(=O)CCC(=O)Nc1ccc2ncccc2c1,i,?,?,i,i
Cc1cc(NC(=O)COC(=O)C(Nc2ccc(C(F)(F)F)cc2Cl)C(C)C)no1 (configuration not stated),i,?,?,i,i
O=C(c1ccc(F)cc1)C1CCN(C(=S)Nc2ccc(F)cc2)CC1,i,i,?,i,i
COCCNC(=S)NC1CC2CCCC(C1)N2Cc1cccs1 (configuration not stated),i,?,?,i,i
Nc1ccn([C@@H]2O[C@H](CNCc3ccc(Oc4cc(-n5cccn5)ncn4)cc3)[C@@H](O)[C@H]2O)c(=O)n1,i,nt,nt,nt,nt
CC(C)CC(NS(=O)(=O)c1ccc2c(c1)oc(=O)n2C)C(=O)N1CC=C(c2ccccc2)CC1 (configuration not stated),i,nt,10µM,i,?
CCC12CN(S(=O)(=O)c3ccc(C)cc3)CC(CC)(CN(S(=O)(=O)c3ccc(C)cc3)C1)C2=O,i,nt,2.3µM,i,i
N#CCc1ccc(OC(=O)c2ccncc2)cc1,i,nt,nt,nt,nt
CC(C)(C)NCc1cc(Cl)ccc1OCc1ccccc1F,i,i[5.75 µM],8.28µM,nt,i
O=C(CN1CCN(C(=O)c2ccc(-c3nc4ccccc4s3)o2)CC1)Nc1ccc(F)cc1,i,12µM,13µM,nt,i
CC12CCCCC1(O)[N+](=O)C1=C(CCCC1)N2[O-] (configuration not stated),i,i,4.1µM,i,i
Clc1ccccc1Cc1noc(CN2CCN3CCCC3C2)n1 (configuration not stated),i,?,2.9µM,i,i
Cc1ncc(CN2CCC(C(=O)Nc3ccc(-n4cccn4)cc3)CC2)s1,i,1µM,i,i,i
CC(NC(=O)C1CC(=O)N(c2ccc3c(c2)OCCO3)C1)c1ccccc1 (configuration not stated),i,nt,nt,nt,nt
Cc1ccc(S(=O)(=O)N(CC(O)CN(C)C)c2ccccc2)cc1 (configuration not stated),i,i,2.6µM,i,i
SMILES,RE007 growth inh,Pf growth 48h,Pf growth 96h,NS1 function inh,SARS PLP yeast
Nc1cc(C(=O)O)[nH]c(=O)n1,nt,nt,nt,i,nt
O=C(NCCN1CCOCC1)c1ccc(Cl)c(S(=O)(=O)N2CCCCC2)c1,i,i,?,i,i
CCc1ccccc1NC(=O)CNC(=O)c1cn(Cc2ccccc2)nc1-c1cccnc1,i,?,5.9µM,nt,i
O=C(NC1CCS(=O)(=O)C1)N1CCCCC1 (configuration not stated),i,nt,4.1µM,i,i
NS(=O)(=O)c1ccc(CCNC(=O)c2ccc(Cl)c(S(=O)(=O)N3CCCCC3)c2)cc1,i,nt,nt,nt,i
C[N+]1(CCCOC(=O)C2(c3ccccc3)CCCC2)CCOCC1,i,11.7µM,?,i,i
COc1ccc2c3c([nH]c2c1)[C@H]1C[C@@H]2[C@@H](C[C@@H](O)[C@H](OC)[C@H]2C(=O)O)CN1CC3,nt,nt,nt,i,nt
Cn1c(=O)n(CCO)c(=O)c2c1nc(Br)n2Cc1ccccc1,i,i,i,i,i
Fc1ccc(Oc2nc(-c3ccccn3)nc3ccccc23)cc1,i,1.65µM,4.65µM,i,i
O=C(NCc1ccncc1)c1cn(-c2ccccc2)nc1-c1cccnc1,i,15µM,?,nt,i
CCc1ccccc1NC(=O)C1CCN(S(C)(=O)=O)CC1,i,nt,nt,nt,nt
CCC1OC(=O)C(C)C(OC2C[C@@](C)(OC)C(O)C(C)O2)C(C)C(O[C@@H]2OC(C)CC(N(C)C)C2O)[C@](C)(O)CC(C)C(=NOCOCCOC)C(C)C(O)[C@]1(C)O (some centres not stated),i[18.4 µM],?,7.4µM,nt,nt
O=C(/C=C/c1ccc([N+](=O)[O-])s1)N1CCCC1,?,13µM,10µM,nt,i
CCCC1=Nc2cc(C(=O)N3CCC(C(=O)OCC)CC3)ccc2Sc2ccccc21,i,8.28µM,9.28µM,i,i
N#C/C(=C1/C(=O)Nc2ccc(Br)cc21)c1ccccn1,i,i,i,i,i
O=C(OCCN1CCCC1)C1(c2ccccc2)CCCC1,i,i,0.738µM,i,i
O=C(CC1NCCc2ccccc21)Nc1ccccc1Cl (configuration not stated),i,i,i,nt,i
CCN(CC)CCNCc1cc(Cl)ccc1OCc1ccccc1F,i,5.86µM,i,i,i
CCN(CC)Cc1cc2[nH]c3c4ccc(Cl)cc4ncc3c2cc1OC,i,0.0738µM,0.0928µM,i,i
O=C(Nc1ccc(SC(F)F)cc1)C1=COCCO1,i,i,1.7µM,i,i
COc1cccc(-c2cn(-c3cccc(C(F)(F)F)c3)c(=S)[nH]2)c1,i,10µM,?,?,i
Nc1c(S(=O)(=O)c2cc(Cl)ccc2Cl)c2nc3ccccc3nc2n1CCN1CCOCC1,i,13µM,nt,i,i
COc1ccc(CCc2nnc(CCC(=O)NCc3cnc4ccccn34)o2)cc1,i,i,10µM,i,i
CCCOC(=O)C1=C(C)NC(=O)NC1c1cc2c(cc1Br)OCO2 (configuration not stated),i,?,i,i,i
NC(=O)N[C@@H](Cc1c[nH]c2ccccc12)C(=O)OCC(=O)N1CCCCC1,i,12µM,i,nt,i

# Assay outcomes (PubChem)
